# From the supplement of paper PMC12282887
# ± gives the standard deviation of the averaged measurements.
# How the values were obtained:
# Assay in all cases: promoter activity interaction Z-score (Lux/OD deviation from empty-vector control); higher = stronger promoter induction by the compound
# [1] = system: E. coli BW25113 acrABp lux reporter
# How it was run: (§1)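 Reporter strains of E. coli BW25113 grew at 37°C in 40 µl LB Lennox in 384-well plates. Readings of OD600 and luminescence were taken every 30 min over 12 h, integrated over 0–8 h (wild type) or 1–9 h (deletion strains), and wells below 10% of the median growth value were excluded. Scores are Z-transformed residuals of growth-normalised luminescence from a fit against a control.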
# [2] = system: E. coli BW25113 micFp lux reporter
# How it was run: as §1
# [3] = system: E. coli BW25113 ompFp lux reporter
# How it was run: as §1
# [4] = system: E. coli BW25113 robp lux reporter
# How it was run: as §1
# [5] = system: E. coli BW25113 soxSp lux reporter
# How it was run: as §1
# [6] = system: E. coli BW25113 tolCp lux reporter
# How it was run: as §1
# [7] = 0.25 µg/ml, genetic background: wild type
# [8] = 0.25 µg/ml, genetic background: ΔmarA
# [9] = 0.25 µg/ml, genetic background: Δrob
# [10] = 0.25 µg/ml, genetic background: ΔsoxS
# [11] = 0.5 µg/ml, genetic background: wild type
# [12] = 0.5 µg/ml, genetic background: ΔmarA
# [13] = 0.5 µg/ml, genetic background: Δrob
# [14] = 0.5 µg/ml, genetic background: ΔsoxS
# [15] = 1 µg/ml, genetic background: wild type
# [16] = 1 µg/ml, genetic background: ΔmarA
# [17] = 1 µg/ml, genetic background: Δrob
# [18] = 1 µg/ml, genetic background: ΔsoxS
# [19] = 2 µg/ml, genetic background: wild type
# [20] = 2 µg/ml, genetic background: ΔmarA
# [21] = 2 µg/ml, genetic background: Δrob
# [22] = 2 µg/ml, genetic background: ΔsoxS
structure (smiles),measurement,setting,value
CC1(C)S[C@@H]2[C@H](NC(=O)[C@H](N)c3ccc(O)cc3)C(=O)N2[C@H]1C(=O)O [Amoxicillin],promoter activity interaction Z-score,[1]; [7],-0.14 ± 0.051
same,promoter activity interaction Z-score,[1]; [8],-0.253 ± 0.59
same,promoter activity interaction Z-score,[1]; [9],-0.295 ± 0.22
same,promoter activity interaction Z-score,[1]; [10],-0.0223 ± 0.27
same,promoter activity interaction Z-score,[1]; [11],0.0232 ± 0.18
same,promoter activity interaction Z-score,[1]; [12],0.274 ± 0.094
same,promoter activity interaction Z-score,[1]; [13],-0.216 ± 0.0076
same,promoter activity interaction Z-score,[1]; [14],-0.454 ± 0.18
same,promoter activity interaction Z-score,[1]; [15],0.074 ± 0.092
same,promoter activity interaction Z-score,[1]; [16],-0.334 ± 1.8
same,promoter activity interaction Z-score,[1]; [17],-0.382 ± 0.033
same,promoter activity interaction Z-score,[1]; [18],-0.0766 ± 0.0011
same,promoter activity interaction Z-score,[1]; [19],2.15
same,promoter activity interaction Z-score,[1]; [20],0.388
same,promoter activity interaction Z-score,[1]; [21],0.134
same,promoter activity interaction Z-score,[2]; [7],0.256 ± 0.44
same,promoter activity interaction Z-score,[2]; [8],-0.0861 ± 0.065
same,promoter activity interaction Z-score,[2]; [9],0.0252 ± 0.083
same,promoter activity interaction Z-score,[2]; [10],-0.211 ± 0.11
same,promoter activity interaction Z-score,[2]; [11],0.278 ± 0.29
same,promoter activity interaction Z-score,[2]; [12],-0.0538 ± 0.13
same,promoter activity interaction Z-score,[2]; [13],0.0683 ± 0.17
same,promoter activity interaction Z-score,[2]; [14],-0.261 ± 0.46
same,promoter activity interaction Z-score,[2]; [15],0.0789 ± 0.095
same,promoter activity interaction Z-score,[2]; [16],-0.0503 ± 0.00046
same,promoter activity interaction Z-score,[2]; [17],0.0923 ± 0.071
same,promoter activity interaction Z-score,[2]; [18],-0.05 ± 0.078
same,promoter activity interaction Z-score,[2]; [19],1.75 ± 2.8
same,promoter activity interaction Z-score,[2]; [20],-0.285 ± 0.003
same,promoter activity interaction Z-score,[2]; [21],-0.0252 ± 0.1
same,promoter activity interaction Z-score,[2]; [22],-0.185 ± 0.25
same,promoter activity interaction Z-score,[3]; [7],0.146 ± 0.14
same,promoter activity interaction Z-score,[3]; [8],-0.696 ± 0.38
same,promoter activity interaction Z-score,[3]; [9],-0.183 ± 0.067
same,promoter activity interaction Z-score,[3]; [10],-0.811 ± 0.064
same,promoter activity interaction Z-score,[3]; [11],0.133 ± 0.13
same,promoter activity interaction Z-score,[3]; [12],-0.265 ± 0.34
same,promoter activity interaction Z-score,[3]; [13],-0.637 ± 0.024
same,promoter activity interaction Z-score,[3]; [14],-0.837 ± 0.48
same,promoter activity interaction Z-score,[3]; [15],-0.523 ± 0.21
same,promoter activity interaction Z-score,[3]; [16],-0.753 ± 0.13
same,promoter activity interaction Z-score,[3]; [17],-0.725 ± 0.24
same,promoter activity interaction Z-score,[3]; [18],-0.869 ± 0.041
same,promoter activity interaction Z-score,[3]; [20],-1.92
same,promoter activity interaction Z-score,[4]; [7],0.459 ± 0.29
same,promoter activity interaction Z-score,[4]; [8],-0.028 ± 0.04
same,promoter activity interaction Z-score,[4]; [9],-0.226 ± 0.034
same,promoter activity interaction Z-score,[4]; [10],-0.349 ± 0.75
same,promoter activity interaction Z-score,[4]; [11],0.699 ± 0.03
same,promoter activity interaction Z-score,[4]; [12],-0.354 ± 0.23
same,promoter activity interaction Z-score,[4]; [13],0.168 ± 0.52
same,promoter activity interaction Z-score,[4]; [14],-0.698 ± 0.12
same,promoter activity interaction Z-score,[4]; [15],-0.0437 ± 0.14
same,promoter activity interaction Z-score,[4]; [16],-0.0839 ± 0.86
same,promoter activity interaction Z-score,[4]; [17],0.396 ± 1.2
same,promoter activity interaction Z-score,[4]; [18],-1.05 ± 0.49
same,promoter activity interaction Z-score,[4]; [19],-1.64
same,promoter activity interaction Z-score,[4]; [20],0.17
same,promoter activity interaction Z-score,[5]; [7],0.174 ± 0.46
same,promoter activity interaction Z-score,[5]; [8],-0.165 ± 0.13
same,promoter activity interaction Z-score,[5]; [9],0.236 ± 0.24
same,promoter activity interaction Z-score,[5]; [10],-0.199 ± 0.15
same,promoter activity interaction Z-score,[5]; [11],0.319 ± 0.15
same,promoter activity interaction Z-score,[5]; [12],-0.00956 ± 0.1
same,promoter activity interaction Z-score,[5]; [13],0.0715 ± 0.076
same,promoter activity interaction Z-score,[5]; [14],-0.424 ± 0.15
same,promoter activity interaction Z-score,[5]; [15],0.0777 ± 0.017
same,promoter activity interaction Z-score,[5]; [16],-0.259 ± 0.12
same,promoter activity interaction Z-score,[5]; [17],0.156 ± 0.14
same,promoter activity interaction Z-score,[5]; [18],-0.361 ± 0.23
same,promoter activity interaction Z-score,[5]; [19],0.325 ± 0.57
same,promoter activity interaction Z-score,[5]; [20],-0.389 ± 0.55
same,promoter activity interaction Z-score,[5]; [21],0.0112 ± 0.1
same,promoter activity interaction Z-score,[5]; [22],0.999 ± 0.21
same,promoter activity interaction Z-score,[6]; [7],0.312 ± 0.33
same,promoter activity interaction Z-score,[6]; [8],-0.1 ± 0.033
same,promoter activity interaction Z-score,[6]; [9],0.375 ± 1
same,promoter activity interaction Z-score,[6]; [10],-0.105 ± 0.3
same,promoter activity interaction Z-score,[6]; [11],0.531 ± 0.051
same,promoter activity interaction Z-score,[6]; [12],0.00734 ± 0.28
same,promoter activity interaction Z-score,[6]; [13],0.919 ± 0.041
same,promoter activity interaction Z-score,[6]; [14],-0.655 ± 0.93
same,promoter activity interaction Z-score,[6]; [15],0.148 ± 0.45
same,promoter activity interaction Z-score,[6]; [16],-0.404 ± 0.22
same,promoter activity interaction Z-score,[6]; [17],0.949 ± 0.14
same,promoter activity interaction Z-score,[6]; [18],-0.0133 ± 0.46
same,promoter activity interaction Z-score,[6]; [19],0.917 ± 0.13
same,promoter activity interaction Z-score,[6]; [20],-0.67 ± 0.039
same,promoter activity interaction Z-score,[6]; [21],0.283 ± 0.8
same,promoter activity interaction Z-score,[6]; [22],-0.752 ± 0.58
